Among the test systems are DU-145 prostate; K-562 leukemia; MALME-3M melanoma; MDA-MB-231 breast; RXF 393 renal; SF-268 CNS; SF-295 CNS; SF-539 CNS; UACC-257 melanoma; M14 melanoma; HCT-15 colon; HT29 colon; SNB-75 CNS; SNB-19 CNS; U251 CNS; PC-3 prostate; SK-MEL-5 melanoma; UACC-62 melanoma; LOX IMVI melanoma; SK-MEL-28 melanoma.
Common to all, as to assay: NCI-60 one-dose screen, 48 h (100 = growth as untreated, 0 = no growth, -100 = all killed)
What all share (conditions): 10 µM unless noted

This note sets out measurements from PubChem BioAssay (NCI).

The panel holds about 83,000 compounds, 20% with a hit somewhere; the sample as a whole holds those more often.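 48-hour exposure, single concentration, 96-well plates; percent growth endpoint where 0 means no net growth. Active: below 10.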 Unmarked numbers belong to inactive results. Active and inactive are the calls of the source.

Take `O=C(OCc1ccc2c(Cl)cc(Cl)c(O)c2n1)N1CCNCC1`: the growth with DU-145 prostate is 47.7%; in the test with K-562 leukemia it was 19.1%; in the test on MALME-3M melanoma, 64.6%; with MDA-MB-231 breast, 54.3%; in the test on RXF 393 renal, 45.4%; with SF-268 CNS it was 35%. For the same compound, the growth in the test on SF-295 CNS was 24.2%; in the test with SF-539 CNS, 52.4%; in the test on UACC-257 melanoma it was 40.5%; in the test on M14 melanoma it was 43.6%; with HCT-15 colon, 18.5%; with HT29 colon, 80.6%. For the same compound, the growth was 48.4% in the test with SNB-75 CNS; 37% in the test on SNB-19 CNS; 16.2% in the test on U251 CNS; 29.8% in the test with PC-3 prostate; 35.7% in the test on SK-MEL-5 melanoma; 24.5% in the test with UACC-62 melanoma. In addition, the growth was 32.7% with LOX IMVI melanoma and 70.4% in the test with SK-MEL-28 melanoma.

As to `C=C(C)[C@@H]1CC[C@]2(C(N)=O)CC[C@]3(C)[C@H](CC[C@@H]4[C@@]5(C)C/C(=C/c6cccnc6)C(=O)C(C)(C)[C@@H]5CC[C@]43C)[C@@H]12`, the growth with DU-145 prostate is 24.6% [100 µM]; in the test on K-562 leukemia, 6.74% [100 µM] (active); with MALME-3M melanoma, -19.7% [100 µM] (active); with MDA-MB-231 breast, 0.809% [100 µM] (active); with RXF 393 renal, -8.8% [100 µM] (active); with SF-268 CNS, 39.3% [100 µM]. In addition, the growth was 6.69% [100 µM] (active) in the test with SF-295 CNS; -14.3% [100 µM] (active) with SF-539 CNS; 20.8% [100 µM] with UACC-257 melanoma; 15.7% [100 µM] in the test on M14 melanoma; 14.9% [100 µM] with HCT-15 colon; -45.3% [100 µM] (active) in the test on HT29 colon. Besides, the growth in the test on SNB-75 CNS is 40.6% [100 µM]; in the test with SNB-19 CNS, 27.8% [100 µM]; with U251 CNS, 9.19% [100 µM] (active); with PC-3 prostate it was 11.7% [100 µM]; with SK-MEL-5 melanoma, -61.9% [100 µM] (active); in the test with UACC-62 melanoma it was -1.04% [100 µM] (active). For the same compound, the growth was -41.5% [100 µM] (active) in the test with LOX IMVI melanoma and -8.42% [100 µM] (active) in the test on SK-MEL-28 melanoma.

In the case of `CC(=O)CC(=O)SC1=NCCS1`, the growth in the test on DU-145 prostate is 121%; in the test on K-562 leukemia, 104%; with MALME-3M melanoma, 140%; in the test on MDA-MB-231 breast, 112%; in the test on RXF 393 renal, 122%; in the test on SF-268 CNS, 102%. For the same compound, the growth in the test on SF-295 CNS was 109%; with SF-539 CNS it was 102%; with UACC-257 melanoma it was 98.8%; in the test with M14 melanoma, 113%; in the test with HCT-15 colon, 100%; in the test on HT29 colon, 105%. In addition, the growth in the test with SNB-75 CNS was 109%; with SNB-19 CNS, 107%; with U251 CNS, 102%; in the test on PC-3 prostate, 89.9%; with SK-MEL-5 melanoma, 112%; with UACC-62 melanoma, 115%. Further, the growth was 97.7% with LOX IMVI melanoma and 115% in the test on SK-MEL-28 melanoma.

Take `N#CCCc1c[nH]c2ccccc12`: the growth in the test with DU-145 prostate is 107%; in the test with K-562 leukemia, 85.4%; with MALME-3M melanoma, 98.9%; in the test with MDA-MB-231 breast, 97.1%; in the test with RXF 393 renal, 107%; in the test on SF-268 CNS, 91%. Moreover, the growth in the test on SF-295 CNS is 98.3%; in the test with SF-539 CNS, 95.9%; with UACC-257 melanoma it was 90.9%; in the test with M14 melanoma, 94.7%; in the test with HCT-15 colon it was 104%; in the test on HT29 colon it was 91.1%. The growth is 76.4% with SNB-75 CNS; 105% in the test on SNB-19 CNS; 91.3% in the test on U251 CNS; 78.6% in the test with PC-3 prostate; 92.1% in the test on SK-MEL-5 melanoma; 98.6% in the test with UACC-62 melanoma. Further, the growth is 90.5% in the test on LOX IMVI melanoma and 106% in the test on SK-MEL-28 melanoma.

With `N#Cc1c(N2CCOCC2)nc(=S)[nH]c1-c1ccco1`, the growth in the test with DU-145 prostate was 79.2%; with K-562 leukemia, 88.4%; in the test with MALME-3M melanoma it was 2.17% (active); with MDA-MB-231 breast it was 61.1%; in the test on RXF 393 renal, 71.3%; with SF-268 CNS, 77.3%. The growth in the test with SF-295 CNS is 47.4%; with SF-539 CNS it was 78.5%; in the test on UACC-257 melanoma, 92.8%; in the test on M14 melanoma, 39.8%; in the test with HCT-15 colon, 71.4%; in the test with HT29 colon, 63.7%. Further, the growth in the test on SNB-75 CNS is 15.9%; in the test with SNB-19 CNS, 83.8%; with U251 CNS, 76.4%; in the test with PC-3 prostate it was 42.6%; with SK-MEL-5 melanoma, 62.6%; in the test with UACC-62 melanoma, 43.7%. Further, the growth with LOX IMVI melanoma is 63.7%; in the test on SK-MEL-28 melanoma it was 77.6%.

For the compound `CCCCCCNC(=O)Nc1ncnc2c1ncn2-c1ccccc1`, the growth with DU-145 prostate is 108%; with K-562 leukemia it was 106%; in the test with MALME-3M melanoma, 115%; in the test with MDA-MB-231 breast, 92.8%; in the test with RXF 393 renal, 106%; in the test on SF-268 CNS it was 103%. The growth with SF-295 CNS is 90.1%; with SF-539 CNS it was 94%; in the test with UACC-257 melanoma it was 105%; in the test with M14 melanoma, 104%; in the test with HCT-15 colon, 95.2%; in the test on HT29 colon, 99.4%. For the same compound, the growth with SNB-75 CNS is 72.7%; with SNB-19 CNS, 94.2%; with U251 CNS, 94.8%; with PC-3 prostate it was 89.4%; with SK-MEL-5 melanoma, 98.3%; in the test with UACC-62 melanoma, 97.6%. Moreover, the growth with LOX IMVI melanoma is 102%; with SK-MEL-28 melanoma, 104%.

On to `Nc1ccc(Cl)c([N+](=O)[O-])c1`, for which the growth is 107% in the test with DU-145 prostate; 84.6% with K-562 leukemia; 119% with MALME-3M melanoma; 107% in the test on MDA-MB-231 breast; 109% with RXF 393 renal; 96.7% in the test with SF-268 CNS. The growth in the test with SF-295 CNS is 96.7%; in the test on SF-539 CNS, 101%; in the test with UACC-257 melanoma it was 95.1%; in the test with M14 melanoma it was 95.7%; in the test on HCT-15 colon, 87.8%; in the test on HT29 colon, 106%. Also, the growth was 89.3% with SNB-75 CNS; 108% in the test on SNB-19 CNS; 99.1% with U251 CNS; 88.3% in the test on PC-3 prostate; 97.6% with SK-MEL-5 melanoma; 80.1% in the test with UACC-62 melanoma. Further, the growth with LOX IMVI melanoma is 66.9%; with SK-MEL-28 melanoma, 100%.
